PfM18AAP inh: PfM18AAP inhibitors, malaria aminopeptidase, primary screen, biochemical, QFRET, recombinant enzyme. M18 aspartyl aminopeptidase (Plasmodium falciparum 3D7). H-Glu-NHMec fluorogenic cleavage. inhibition, % at 7.35 µM. 1.2% of 290,000 active. AID 1822, 2009;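 active = inhibition above the campaign mean inhibition over all tested compounds plus 3 SD, cut at about 28% in these data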
FID counter: compounds displacing fluorescent DNA intercalator, primary screen, artefact control for HCV NS3 helicase inhibitor project, biochemical, FID fluorescence; inhibition, % at 7.9 µM; DNA fluorescent intercalator displacement; AID 1845, 2009; 0.17% of 290,000 active; in the data active = inhibition above about 37%;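 also: higher means more ethidium bromide displaced from hairpin DNA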
Rce1 inhib: yeast Rce1p protease inhibitors, primary screen, biochemical, fluorescence, cell-free homogeneous | CAAX prenyl protease 2 (Saccharomyces cerevisiae (strain ATCC 204508 / S288c)), Q03530 | yeast membranes, quenched prenylated peptide cleavage fluorescence | calls only | 0.27% of 290,000 active | AID 2563, 2010;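 active = fall in fluorescence gain of 50% or more versus controls, with final raw signal at or below 3038400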
Target sequence (Q03530 whole entry, looked up): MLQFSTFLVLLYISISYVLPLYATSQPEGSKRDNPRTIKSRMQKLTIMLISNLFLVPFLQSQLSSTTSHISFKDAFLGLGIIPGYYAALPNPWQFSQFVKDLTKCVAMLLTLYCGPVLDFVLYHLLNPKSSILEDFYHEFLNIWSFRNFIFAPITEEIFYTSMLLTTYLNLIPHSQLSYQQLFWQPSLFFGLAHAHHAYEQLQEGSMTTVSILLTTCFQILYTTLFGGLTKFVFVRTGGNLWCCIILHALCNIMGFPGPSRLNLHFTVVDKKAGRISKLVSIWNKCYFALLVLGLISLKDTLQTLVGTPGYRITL
Kir21 block: inhibitors of mouse Kir2.1 inward-rectifier potassium channel | 0.85% of 310,000 active | B-score at 10 µM | HEK293-Kir2.1, FluxOR thallium flux fluorescence; active compounds read low;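 active = fluorescence ratio B-score at or below minus 3 SD of library scores, with starting-brightness B-score within 2 SD, cut at about -4.2 in these data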;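 also: channel flux triggered by added potassium and thallium sulfate stimulus; B-score of peak minus minimum fluorescence over baseline after thallium stimulus; more negative B-score means stronger Kir2.1 block with less thallium influx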
A number is an active result; . = inactive; / = not tested or not shown; + = active, no number. Hits are enriched below; roughly 2.3% of the tested compounds scored in any of these assays.

SMILES	PfM18AAP inh	FID counter	Rce1 inhib	Kir21 block
Cc1cccc(CS(=O)(=O)c2ncc(Cl)c(C(=O)Nc3c(C)cccc3C)n2)c1	.	.	.	-12
COc1ccc(OC)c(NC(=O)Nc2cc(NC(=O)Nc3cc(OC)ccc3OC)c(C)nc2C)c1	.	.	.	.
COc1cc(CN2CCC(C(=O)N3CCC(C)CC3)CC2)cc(Br)c1O	31	.	.	.
Nc1nnc(-c2ccncc2)s1	.	.	+	.
CCC(C(=O)OC(C)C(=O)Nc1ccc(Cl)cn1)c1ccccc1 (configuration not stated)	.	.	.	-5.8
O=C(c1ccccc1)N1N=C(c2ccccc2)CC1c1ccccc1 (configuration not stated)	.	.	.	.
CCNC(=S)NNc1ccccc1	.	.	.	.
O=C(COC(=O)c1ccccc1Cc1ccccc1)NC1CCS(=O)(=O)C1 (configuration not stated)	.	.	+	.
CC1CCCCC1NC(=O)C1CCCN(S(=O)(=O)c2ccc(-n3cnnn3)cc2)C1 (configuration not stated)	.	.	.	.
CN(C)c1ccc(N=Cc2nc(-c3ccccc3)oc2O)cc1	.	.	.	.
CS(=O)(=O)Nc1ccccc1C(=O)NC1CC2CCC1C2 (configuration not stated)	.	.	+	.
O=C(O)CCCC[C@@H]1SC[C@@H]2NC(=O)N[C@@H]21	/	/	+	.
CCOC(=O)C(Cc1ccccc1)C(=O)c1ccco1 (configuration not stated)	/	/	.	.
COc1cc(O)cc2c1[C@@H]1Oc3c(ccc(O)c3CC=C(C)C)[C@@H]1CO2	/	/	.	-5.2
CCCCNC(=O)C(CC)Sc1nc2sc(C(=O)OC)c(C)c2c(=O)n1N (configuration not stated)	.	.	+	.
CCOC(=O)C1(CCc2ccccc2)CCN(C(=O)CCn2cncn2)CC1	.	.	.	.
CNC(=S)/N=C(\Nc1ccc(C)cc1)c1ccccc1	30	.	.	.
Cc1cccc(N2CSC3=C(C#N)C(c4ccc(C)o4)CC(=O)N3C2)c1 (configuration not stated)	33	.	.	.
S=C(Nc1ccc2nccnc2c1)N1CCOCC1	.	.	.	.
O=C(Nc1cccc(F)c1)NC1(C(=O)NCC2CCCO2)CCCCC1 (configuration not stated)	.	.	.	.
CN(C)CCCSc1nc(-c2ccccc2)nc2c1CCC2	.	.	.	-9.7
CCN(Cc1cccc(OC)c1)CC1CCCN(CCc2cccc(OC)c2)C1 (configuration not stated)	.	.	.	.
CS(=O)(=O)Nc1ccccc1C(=O)Nc1cccc(Cl)c1	.	.	+	.
CN(C)c1ccc2nc3ccc(=[N+](C)C)cc-3sc2c1	.	74	.	.
COCCCNC(=O)c1cccc(OC)c1OC	.	.	.	.
SMILES	PfM18AAP inh	FID counter	Rce1 inhib	Kir21 block
C=CCn1c(SCc2ccccc2C#N)nnc1-c1cc(Br)ccc1O	.	.	.	-8.3
O=C(NC(=S)NCCOCc1ccc(Cl)cc1)c1cccnc1	.	.	.	.
Cc1cc(Cl)ccc1NNC(=O)c1cccs1	.	.	.	.
O=[N+]([O-])c1cc([N+](=O)[O-])c(Oc2ccc(Cl)c3cccnc23)cc1NN1CCCCC1	.	.	.	.
CN(CCNC(=O)c1ccc(CS(=O)(=O)c2ccc(Br)cc2)o1)CCc1ccccc1	.	.	.	-4.9
Cc1cc(C)c(C)c(S(=O)(=O)NCc2ccco2)c1C	.	.	.	-7.7
N#CC1=C(N)Oc2cc(N)ccc2C1c1cccnc1 (configuration not stated)	.	.	.	.
CC1CCN(c2cc(N3CCOCC3)c([N+](=O)[O-])cc2F)CC1	.	.	.	.
COc1ccc(C)cc1Nc1n[n+](-c2ccccc2)c(-c2ccc(OC)c(OC)c2OC)s1	.	.	.	-4.89
CN(CCOCCOc1ccc(Cl)cc1Br)Cc1ccccc1	.	.	.	-7.3
c1cncc(Nc2c3ccccc3nc3ccccc23)c1	.	37	.	.
CC(C)C(NC(=O)c1ccc(C(C)(C)C)cc1)C(=O)NCC(c1ccccc1)N(C)C (configuration not stated)	.	37	.	.
CCOC(=O)c1sc(NS(=O)(=O)c2ccc(C)cc2)nc1C	.	.	.	.
CCOc1cc(CN2CCC(n3nccc3NC(=O)C3CC3)CC2)ccc1O	.	.	.	.
CCOc1cc(C(c2c(C)[nH][nH]c2=O)c2c(C)[nH][nH]c2=O)cc(Br)c1OC	30	.	.	.
O=[N+]([O-])c1ccc2[nH]cc(S(=O)(=O)N3CCN(c4cccc(Cl)c4)CC3)c2c1	.	39	.	.
CN1C(=O)C(=C2CCCCCC2)SC1=S	.	.	.	.
Cc1ccc(Cl)c(OCCCCN(C)Cc2ccccc2)c1	.	.	.	-9.5
NC(N)=N/N=C/c1ccc2cccc(OCc3ccccc3)c2n1	.	.	.	-5.3
COc1cccc(CC2(CO)CCCN(Cc3cn(C)c4ccccc34)C2)c1 (configuration not stated)	.	.	.	-4.3
Cc1cc2oc(=O)cc(Cn3ncc(Cl)c(Cl)c3=O)c2cc1Cl	.	.	.	.
Cc1ccc(CN(C)C(=O)C2CCC(=O)N(CCc3ccccc3)C2)o1 (configuration not stated)	.	.	.	.
O=C(C1CC(=O)N(c2ccc(Cl)cc2)C1)N1CCN(Cc2ccc3c(c2)OCO3)CC1 (configuration not stated)	.	.	.	.
O=C(NC(=O)c1ccccc1)OCC1CCCN2CCCCC12 (configuration not stated)	.	.	.	.
Cc1ccccc1C(=O)c1cccn1CC(=O)NC(C)c1ccccc1 (configuration not stated)	.	.	.	-4.4
SMILES	PfM18AAP inh	FID counter	Rce1 inhib	Kir21 block
COc1cccc(/C=N/NC(=O)CNC(=O)C(c2ccccc2)c2ccccc2)c1O	.	.	.	.
O=[N+]([O-])c1cnc(Nc2ccccc2)nc1Nc1ccccc1	.	.	.	.
O=C(Nc1nc2ccccc2s1)C1CCCN1S(=O)(=O)c1ccc(Cl)cc1 (configuration not stated)	.	.	.	.
c1ccc(Nc2c3c(nc4ccccc24)CCC3)cc1	.	.	.	-4.9
Cc1cccc(C)c1OCc1nnc(SCC(=O)Nc2nccs2)o1	28	.	.	.
N#Cc1c(-n2cccc2/C=N/O)sc2c1CCCC2	.	.	.	-9.8
CCOc1ccccc1NC(=O)NCCCCc1ccccc1	.	.	.	.
Cc1ccc(C23CC4CC(CC(NC(=O)NCCN(C)C)(C4)C2)C3)cc1	.	.	.	-4.35
CN(C)S(=O)(=O)c1ccc(C(=O)N2CC(=O)Nc3ccc(F)cc3C2c2ccc(F)cc2)cc1 (configuration not stated)	.	.	.	.
Cc1cc(C)c(C)c(S(=O)(=O)NCc2cccnc2)c1C	.	.	.	-4.7

Compound activity as filed in PubChem.
